Results from PubChem BioAssay (NCI).
“And” between values parts separate entries of the source, which are not always exact repeats. Equal entries are not always repeated. The panel holds about 83,000 compounds, 20% with a hit somewhere; the sample as a whole holds those more often.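 Single-dose data. Exposure time 48 hours. Values below 10 considered active.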 The source made the active and inactive calls.

Tests used:
Assay in all cases: NCI-60 one-dose screen, 48 h (100 = growth as untreated, 0 = no growth, -100 = all killed)
Details in all cases: 10 µM unless noted
T-47D breast = tested on: T-47D breast
BT-549 breast = tested on: BT-549 breast
MDA-MB-435 melanoma = tested on: MDA-MB-435 melanoma
SW-620 colon = tested on: SW-620 colon
MCF7 breast = tested on: MCF7 breast
HCT-116 colon = tested on: HCT-116 colon
HCC-2998 colon = tested on: HCC-2998 colon
KM12 colon = tested on: KM12 colon

Structure (SMILES)	growth (T-47D breast)	growth (BT-549 breast)	growth (MDA-MB-435 melanoma)	growth (SW-620 colon)	growth (MCF7 breast)	growth (HCT-116 colon)	growth (HCC-2998 colon)	growth (KM12 colon)
CCOc1ccc(N2C(N)=NC(N)=NC2(C)C)cc1	38% (inactive) and 86% (inactive)	59.6% (inactive) and 83.4% (inactive)	-42.8% (active) and 82.7% (inactive)	16.2% (inactive) and 75.8% (inactive)	6.3% (active) and 88.3% (inactive)	21.4% (inactive) and 63.1% (inactive)	40.2% (inactive) and 112% (inactive)	25.1% (inactive) and 95.6% (inactive)
Clc1ccc(/C=N\N2CCCCCC2)cc1	108% (inactive) and 97.4% (inactive)	105% (inactive) and 90.4% (inactive)	86.8% (inactive) and 96.3% (inactive)	101% (inactive) and 110% (inactive)	98.8% (inactive) and 96.2% (inactive)	103% (inactive) and 104% (inactive)	97.4% (inactive)	107% (inactive)
CN(Cc1ccccc1)c1nc(Cl)c(C2CC(c3ccc4c(c3)OCO4)=NN2c2cc(Cl)cc(Cl)c2)s1 (stereo unspecified)	86.1% (inactive)	104% (inactive)	97.2% (inactive)	99.1% (inactive)	78.2% (inactive)	87% (inactive)	106% (inactive)	98.5% (inactive)
CCOC(=O)c1nnn(Cc2cc(=O)oc3c2ccc2ccccc23)c1C	93.9% (inactive)	108% (inactive)	105% (inactive)	107% (inactive)	92% (inactive)	89.3% (inactive)	106% (inactive)	104% (inactive)
COc1cc(-c2nc(SCCC(C)C)nc(Nc3ccc(F)cc3)c2C#N)cc(OC)c1OC	65.7% (inactive)	74.9% (inactive)	79.4% (inactive)	80.1% (inactive)	87% (inactive)	22% (inactive)	102% (inactive)	78.6% (inactive)
O=C(CCl)N(O)c1ccc(/C=C/c2ccccc2)cc1	63.8% (inactive) and 59.5% (inactive)	73.5% (inactive) and 62.4% (inactive)	97.2% (inactive) and 90% (inactive)	74.3% (inactive) and 53.5% (inactive)	49.2% (inactive) and 42.5% (inactive)	69.1% (inactive) and 51.7% (inactive)	75.7% (inactive) and 89.3% (inactive)	102% (inactive) and 91.6% (inactive)
Nc1ccc(-c2ccc(N)c(Br)c2)cc1Br	40.9% (inactive)	34% (inactive)	1.83% (active)	47% (inactive)	17.9% (inactive)	23.6% (inactive)	64.6% (inactive)	37.3% (inactive)
NC(N)=NC(N)=NCCCc1ccco1	106% (inactive)	115% (inactive)	110% (inactive)	94.5% (inactive)	106% (inactive)	108% (inactive)	106% (inactive)	101% (inactive)
COc1ccc(-c2cc(-c3cc(OC)c(OC)c(OC)c3)c(C#N)c(=O)n2CCCCC(=O)O)cc1	72.6% (inactive)	102% (inactive)	80.2% (inactive)	98% (inactive)	93.2% (inactive)	94.1% (inactive)	105% (inactive)	94.6% (inactive)
CCN1C(=S)N(CC)C2C1NC(=S)N2/N=C/C=C/c1ccccc1 (stereo unspecified)	36.9% (inactive)	47.5% (inactive)	-39% (active)	28% (inactive)	17.8% (inactive)	22.8% (inactive)	56.7% (inactive)	22% (inactive)
COc1ccc(CN2CCc3c(Cl)nc(N)nc3C2=O)c(OC)c1	12.8% [100 µM] (inactive)	-20.3% [100 µM] (active)	1.81% [100 µM] (active)	-46.8% [100 µM] (active)	6.65% [100 µM] (active)	-72.7% [100 µM] (active)	-85.9% [100 µM] (active)	11.1% [100 µM] (inactive)
N#Cc1cc(-c2ccnc(Nc3ccc(NC(=O)CCl)cc3)n2)ccc1N1CCCC1	-68.2% (active)	-65% (active)	-47.6% (active)	-36.9% (active)	-19.1% (active)	-37.2% (active)	-79.5% (active)	-11.6% (active)
O=C(NNc1ccccc1)c1ncc[nH]1	43.6% (inactive)	101% (inactive)	24.2% (inactive)	60.7% (inactive)	56.5% (inactive)	64.4% (inactive)	60.6% (inactive)	29.5% (inactive)
Clc1ccc(Nc2nc(Nc3ccc(Cl)cc3)nc(Nc3ccc(-c4cc(-c5cccc(Cl)c5)on4)cc3)n2)cc1	83.3% (inactive)	98.6% (inactive)	104% (inactive)	96.6% (inactive)	86.6% (inactive)	99.6% (inactive)	121% (inactive)	104% (inactive)
CSc1nnc(-c2cc3c([nH]c4ccccc43)c(-c3cccc(O)c3)n2)n1-c1ccc(C)cc1	24.5% (inactive)	34.5% (inactive)	-49.5% (active)	30% (inactive)	5.16% (active)	23.8% (inactive)	54.2% (inactive)	26.3% (inactive)
COc1cc(Nc2nc3ccccc3cc2C(=O)Nc2ccc(F)c(F)c2)cc(OC)c1OC	9.25% (active)	55.5% (inactive)	19.7% (inactive)	23% (inactive)	12.8% (inactive)	6.91% (active)	45.3% (inactive)	20% (inactive)
Cc1nc(-n2[nH]c(=O)ccc2=O)sc1N=Nc1ccccc1	94% (inactive)	95.7% (inactive)	102% (inactive)	98.1% (inactive)	94.2% (inactive)	97.5% (inactive)	115% (inactive)	108% (inactive)
COC(=O)c1[nH]nc(OC)c1C1(C(C#N)c2nc3ccccc3s2)CCCc2ccccc21 (stereo unspecified)	84.1% (inactive)	88.2% (inactive)	104% (inactive)	104% (inactive)	84.8% (inactive)	104% (inactive)	102% (inactive)	97% (inactive)
O=C(Nc1ccc2ccccc2c1)c1cc2ccccc2cc1O	83.3% (inactive)	81.5% (inactive)	103% (inactive)	103% (inactive)	65.9% (inactive)	92.3% (inactive)	107% (inactive)	-36.8% (active)
COc1ccccc1/C=C/C(=O)/C=C/c1ccccc1OC	-41.1% (active) and 4.16% (active)	-51.9% (active) and -30.6% (active)	-30.8% (active)	-27.1% (active) and -20% (active)	5.62% (active) and 17.9% (inactive)	-81.7% (active) and -87.1% (active)	-84% (active) and 2.03% (active)	-60% (active) and -45.2% (active)
O=C1C(=C(O)c2ccccc2)C(=O)c2ccccc21	103% (inactive)	95.7% (inactive)	103% (inactive)	111% (inactive)	102% (inactive)	102% (inactive)	109% (inactive)	104% (inactive)
CCN(c1cc(-c2ccc(CN3CCC(/C=C/S(=O)(=O)c4ccccc4)CC3)cc2)cc(C(=O)NCc2c(C)cc(C)[nH]c2=O)c1C)C1CCOCC1	71.6% (inactive)	51.3% (inactive)	76.8% (inactive)	94% (inactive)	44.3% (inactive)	56.9% (inactive)	101% (inactive)	76.1% (inactive)
Cc1ccc(C(=O)c2ccc(CC(=O)N=Nc3c(O)[nH]c4ccc(OC(F)(F)F)cc34)n2C)cc1	74.5% (inactive)	95.3% (inactive)	97.9% (inactive)	95.7% (inactive)	91.5% (inactive)	97% (inactive)	119% (inactive)	94% (inactive)
C=C(CNCCO)[C@@H]1CC[C@]2(CO)CC[C@]3(C)[C@H](CC[C@@H]4[C@@]5(C)CCC(NCCc6ccc(O)cc6)C(C)(C)[C@@H]5CC[C@]43C)[C@@H]12 (stereo partly specified)	-66.1% (active)	-79.2% (active)	-95.5% (active)	-75.1% (active)	-73.4% (active)	-94.4% (active)	-94.8% (active)	-81.2% (active)
COc1ccc2c(c1)CC[C@@H]1[C@@H]2CC[C@]2(C)C3C(=CCC4C(=O)N(c5ccccc5)C(=O)C43)C[C@@H]12 (stereo partly specified)	99.6% (inactive)	110% (inactive)	86.4% (inactive)	90.6% (inactive)	111% (inactive)	66.9% (inactive)	93.6% (inactive)	93.6% (inactive)
CCCCn1c(C(=O)c2c[nH]c3ccccc23)n[nH]c1=S	77.5% (inactive)	114% (inactive)	98.7% (inactive)	101% (inactive)	73.2% (inactive)	92.4% (inactive)	101% (inactive)	92.2% (inactive)
C#CCn1cnc2cnc(Nc3cccc(NC(=O)CCl)c3)nc21	5.42% [6.25 µM] (active)	3.26% [6.25 µM] (active)	-19.6% [6.25 µM] (active)	0.405% [6.25 µM] (active)	-6.48% [6.25 µM] (active)	-30.2% [6.25 µM] (active)	-11.4% [6.25 µM] (active)	-2.39% [6.25 µM] (active)
